We go through 6 compounds from PubChem BioAssay (NCI).

About 83,000 compounds went through this panel and 20% of them were active in at least one assay; those are over-represented in the sample as a whole.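 48-hour exposure, single concentration, 96-well plates; percent growth endpoint where 0 means no net growth. Active: below 10.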 Values without a mark were called inactive. The source made the active and inactive calls.

Among the test systems are HCT-15 colon; HT29 colon; SNB-75 CNS; SNB-19 CNS; U251 CNS; PC-3 prostate; SK-MEL-5 melanoma; UACC-62 melanoma; LOX IMVI melanoma; SK-MEL-28 melanoma; SK-MEL-2 melanoma; EKVX NSCLC; SN12C renal; UO-31 renal; TK-10 renal; ACHN renal; CAKI-1 renal; A498 renal; CCRF-CEM leukemia; MOLT-4 leukemia.
Common to all, as to test: NCI-60 one-dose screen, 48 h (100 = growth as untreated, 0 = no growth, -100 = all killed)
Common to all, as to conditions: 10 µM unless noted

On to `Nc1c(C(=O)Nc2ccccn2)sc2nc3c(cc12)C(O)CCC3` (stereo not given), for which the growth in the assay on HCT-15 colon was 23.1%; with HT29 colon it was 11.8%; in the assay on SNB-75 CNS, 12.7%; in the assay on SNB-19 CNS, 20.9%; with U251 CNS, 19%; in the assay with PC-3 prostate, 16.3%. The growth in the assay with SK-MEL-5 melanoma is 20.3%; with UACC-62 melanoma, 18.7%; in the assay with LOX IMVI melanoma, 36.6%; in the assay with SK-MEL-28 melanoma, 46.6%; in the assay with SK-MEL-2 melanoma it was 43.8%; in the assay on EKVX NSCLC it was 42.1%. The growth is 44.3% with SN12C renal; 43.6% in the assay with UO-31 renal; 47.4% in the assay on TK-10 renal; 46.2% in the assay with ACHN renal; 28.9% with CAKI-1 renal; 3.12% (active) in the assay with A498 renal. In addition, the growth was 6.62% (active) in the assay with CCRF-CEM leukemia and 34% in the assay with MOLT-4 leukemia.

`COc1cc2nc(Nc3cccc(F)c3)nc(Nc3cc(C)[nH]n3)c2cc1OC`: the growth in the assay on HCT-15 colon is -78.6% [20 µM] (active); with HT29 colon, -54.9% [20 µM] (active); in the assay with SNB-75 CNS, -97.5% [20 µM] (active); in the assay on SNB-19 CNS it was -89.2% [20 µM] (active); in the assay with U251 CNS it was -55.5% [20 µM] (active); in the assay on PC-3 prostate, -81% [20 µM] (active). Further, the growth in the assay on SK-MEL-5 melanoma is -90.1% [20 µM] (active); in the assay on UACC-62 melanoma it was -95.7% [20 µM] (active); in the assay with LOX IMVI melanoma, -82.3% [20 µM] (active); with SK-MEL-28 melanoma it was -99.3% [20 µM] (active); in the assay on SK-MEL-2 melanoma it was -68.2% [20 µM] (active); with EKVX NSCLC, -67.4% [20 µM] (active). For the same compound, the growth with SN12C renal is -94.3% [20 µM] (active); in the assay with UO-31 renal, -98.7% [20 µM] (active); with TK-10 renal, -71% [20 µM] (active); in the assay with ACHN renal it was -97.1% [20 µM] (active); in the assay on CAKI-1 renal it was -97.7% [20 µM] (active); in the assay on A498 renal, -83% [20 µM] (active). Besides, the figures for the growth with CCRF-CEM leukemia and in the assay on MOLT-4 leukemia were -19.7% [20 µM] (active) and -40.8% [20 µM] (active), respectively.

As for `CC(CN)[C@@H]1CC[C@]2(CO)CC[C@]3(C)[C@H](CC[C@@H]4[C@@]5(C)CCC(N)C(C)(C)[C@@H]5CC[C@]43C)[C@@H]12` (stereo not given in full), the growth is -75.4% (active) with HCT-15 colon; -85.9% (active) in the assay with HT29 colon; 52.2% with SNB-75 CNS; 5.3% (active) in the assay with SNB-19 CNS; -88.4% (active) in the assay with U251 CNS; -76.2% (active) in the assay on PC-3 prostate. Further, the growth in the assay on SK-MEL-5 melanoma was 57.5%; in the assay with UACC-62 melanoma it was 104%; in the assay on LOX IMVI melanoma, -72.1% (active); with SK-MEL-28 melanoma, -39.8% (active); in the assay on SK-MEL-2 melanoma, 81.6%; with EKVX NSCLC, -44.7% (active). Moreover, the growth was 25.5% in the assay with SN12C renal; 0.963% (active) in the assay with UO-31 renal; 57.7% in the assay on TK-10 renal; 17.7% with ACHN renal; 33.7% in the assay with CAKI-1 renal; 92.2% with A498 renal. Moreover, the growth in the assay on CCRF-CEM leukemia was -32.1% (active); in the assay on MOLT-4 leukemia, -35.1% (active).

`S=c1[nH]c2cc(Cl)ccc2o1`: the growth was 98.6% with HCT-15 colon; 105% in the assay with HT29 colon; 111% with SNB-75 CNS; 102% with SNB-19 CNS; 104% with U251 CNS; 88% in the assay with PC-3 prostate. Also, the growth in the assay with SK-MEL-5 melanoma was 99%; in the assay with UACC-62 melanoma, 96.6%; in the assay with LOX IMVI melanoma, 103%; in the assay on SK-MEL-28 melanoma, 114%; in the assay with SK-MEL-2 melanoma, 98.6%; in the assay on EKVX NSCLC it was 99.3%. Further, the growth with SN12C renal was 100%; with UO-31 renal it was 87.9%; in the assay on TK-10 renal, 94.6%; with ACHN renal it was 98.7%; with CAKI-1 renal, 97.8%; with A498 renal, 91.8%. For the same compound, the growth is -43.2% (active) in the assay on CCRF-CEM leukemia and 63.1% in the assay on MOLT-4 leukemia.

`NC(=O)c1c(NC(=O)c2ccc(Cl)cc2)sc2c1CCC(=O)C2`: the growth is 63.5% with HCT-15 colon; 62.5% in the assay with HT29 colon; 45.4% in the assay on SNB-75 CNS; 71.1% in the assay on SNB-19 CNS; 24% in the assay with U251 CNS; 15.5% with PC-3 prostate. Moreover, the growth in the assay with SK-MEL-5 melanoma is 99.1%; with UACC-62 melanoma it was 61.9%; in the assay on LOX IMVI melanoma, 56.5%; in the assay with SK-MEL-28 melanoma, 99.2%; in the assay on SK-MEL-2 melanoma, 99.6%; in the assay with EKVX NSCLC, 92.7%. The growth was 71.8% with SN12C renal; 40.7% in the assay on UO-31 renal; 85.2% in the assay on TK-10 renal; 45.6% in the assay with ACHN renal; 18.6% in the assay on CAKI-1 renal; 77% in the assay with A498 renal. Moreover, the growth was 7.15% (active) in the assay on CCRF-CEM leukemia and 46.3% in the assay with MOLT-4 leukemia.

For the compound `CC(C)(C)C(=O)/C=C/c1ccc([N+](=O)[O-])cc1`, the growth in the assay on HCT-15 colon is 42.1%; with HT29 colon, 50.2%; with SNB-75 CNS, 81.1%; in the assay with SNB-19 CNS it was 66.9%; in the assay on U251 CNS, 58%; with PC-3 prostate, 55.3%. The growth with SK-MEL-5 melanoma is 81.7%; in the assay with UACC-62 melanoma, 74.4%; with LOX IMVI melanoma, 36.9%; in the assay with SK-MEL-28 melanoma it was 92.1%; in the assay with SK-MEL-2 melanoma it was 89.2%; in the assay on EKVX NSCLC it was 89.3%. In addition, the growth with SN12C renal is 92.1%; in the assay with UO-31 renal, 76.5%; in the assay on TK-10 renal, 91.4%; with ACHN renal it was 57.3%; with CAKI-1 renal, 96.1%; in the assay with A498 renal, 91%. Further, the results for the growth in the assay with CCRF-CEM leukemia and in the assay on MOLT-4 leukemia were 44.3% and 75.4%, respectively.
